ALR H2O2 inh = human ALR oxidase inhibition via reduced H2O2. P55789. purified ALR, DTT oxidation, H2O2 HRP-luminol luminescence. inhibition, % (concentration not given with the values). 290,000 tested, 3.8% active. AID 485317;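 active means mean replicate inhibition above about 79%, with every replicate also reaching it, limit read from the data; inconclusive means only one of the two criteria met; inactive means mean below limit and not every replicate reaching it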
Calb FLC = affects C. albicans growth with fluconazole | C. albicans CaCi-2 (fluconazole-resistant clinical isolate) + fluconazole, Alamar Blue growth, 48 h | growth inhibition, % (test concentration not listed) | 300,000 tested, 0.57% active;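 active means growth inhibition above about 58% in most replicates, limit read from the data, passing the limit was not always enough; inconclusive means exactly half the replicates above a set limit; inactive means most replicates below a set limit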;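 further: all wells also contain fluconazole at 8 µg/ml as a sub-toxic cotreatment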
PP1 counter = counter-screen for PP5 inhibitors: inhibitors of human PP1-alpha; P62136; purified PP1alpha, OMFP fluorescence; inhibition, % at 6.7 µM; 320,000 tested, 0.9% active; AID 2235;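 active means inhibition above the mean inhibition of all tested compounds plus 3 SD, computed separately for each screening campaign, cut at about 15% in these data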
Target sequence (P62136 whole entry, looked up): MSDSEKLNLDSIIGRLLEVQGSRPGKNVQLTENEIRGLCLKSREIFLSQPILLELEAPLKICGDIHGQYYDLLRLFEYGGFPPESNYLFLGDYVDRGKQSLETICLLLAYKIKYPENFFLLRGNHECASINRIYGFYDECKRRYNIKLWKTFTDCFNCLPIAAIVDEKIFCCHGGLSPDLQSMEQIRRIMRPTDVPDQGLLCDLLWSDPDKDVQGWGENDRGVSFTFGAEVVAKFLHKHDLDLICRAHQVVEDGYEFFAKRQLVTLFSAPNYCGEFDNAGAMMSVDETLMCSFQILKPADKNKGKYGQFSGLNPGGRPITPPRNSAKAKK
CSC inhib = cancer stem cell inhibition; cancer stem cell-like cells viability, luminescence; inhibition, % at 7.5 µM; 300,000 tested, 1.1% active; AID 2717; in the data active means inhibition above about 75%; inconclusive means no clear call, values can overlap the other calls; tested in HMLE shEcad cells
PP5 inh = inhibitors of human protein phosphatase 5 (PP5); purified PP5c, OMFP substrate fluorescence; P53041; 320,000 tested, 0.18% active; inhibition, % at 6.7 µM;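 active means inhibition above the campaign's mean inhibition across all tested compounds plus 3 SD, cut at about 9.5% in these data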
Large screens that a line does not name were inactive. Compounds with a hit are over-represented: about 5.4% of the library has one in this group of screens.

O=S(=O)(Nc1nc2ccccc2nc1NCCO)c1cccc(Cl)c1	none
Cc1ccc(NC(=O)Nc2cccs2)nc1	ALR H2O2 inh 98.4
Cc1nc(SCC(=O)NC(=O)NCCC(C)C)c2c(-c3cccs3)csc2n1	none (no result: ALR H2O2 inh)
CCCNC(=O)c1ccc(N2CCC3(CC2)CC(c2ccccc2)=NO3)c(NC(=O)c2cccc(OC)c2)c1	none
O=C(c1cnn2c1NC(c1ccc(Br)cc1)CC2C(F)(F)F)N1CCN(C23CC4CC(CC(C4)C2)C3)CC1 (stereo not given)	none
CCOC(=O)Cc1nnc(NC(=O)C(CC)Sc2nc(C)cc(=O)[nH]2)s1 (stereo not given)	none
Cn1ccnc1SCC(=O)c1c[nH]c2ccccc12	ALR H2O2 inh 96.2
O=C(NCSc1ccccc1)c1ccccc1	none
NNc1nc2sc3c(c2c(=O)n1-c1ccccc1)CCCC3	none
COCc1ccc(C(=O)Nc2ccc(C(=O)O)cc2)o1	none
CN1CCc2c(n(CC(O)CNCc3ccccc3)c3ccccc23)C1=O (stereo not given)	none
Cc1noc(NS(=O)(=O)c2ccc(NC(=O)CSc3ncccn3)cc2)c1C	ALR H2O2 inh 98
CCc1c(C)sc(NC(=O)c2ccco2)c1C(=O)N1CCOCC1	none
Cn1cc(SCC(=O)NCC2CCCO2)c2ccccc21 (stereo not given)	ALR H2O2 inh 97.4
Cc1ccc(C(=O)COC(=O)C2C3C=CC(C3)C2C(=O)OCC(=O)c2ccc(C)c(C)c2)cc1C (stereo not given)	none
COc1ccc(OCCNC(=O)Nc2cc(F)c(F)cc2Cl)cc1	none
CCOc1ccc(S(=O)(=O)NCCC(=O)N2CCN(c3ccc(OC)cc3)CC2)cc1	ALR H2O2 inh 76.5
Cc1cccc(NC(=O)CSCC(=O)Nc2cccc3ncccc23)c1	ALR H2O2 inh 99
Cc1sc(NC(=O)CCl)c(C(=O)c2ccccc2)c1C	ALR H2O2 inh 99
Cc1nc2ccccc2nc1OCc1cccc([N+](=O)[O-])c1	none
Cn1cc(CNCc2ccc(-n3cccn3)cc2)c(-c2ccccc2F)n1	none
O=C(CN(c1cccc(C(F)(F)F)c1)S(=O)(=O)c1ccc(Cl)c([N+](=O)[O-])c1)NCc1ccccc1Cl	CSC inhib 100.8
Cn1c(N)c(C(=O)Nc2ccccc2F)sc1=S	ALR H2O2 inh 99
O=C(CSc1nnc(CNC(=O)c2ccco2)o1)Nc1ccc(OC(F)(F)F)cc1	none
Cc1ccc(/C=C\c2nccc3c2[nH]c2ccccc23)cc1	CSC inhib 83.2 (no result: ALR H2O2 inh)
CCC(=O)N1CCc2cc(S(=O)(=O)CCC(=O)Nc3nc(C)cs3)ccc21	ALR H2O2 inh 99
Cc1cc(C(=O)N2CCN(c3ncccc3C#N)CC2)no1	none
COc1cc2nc(N3CCN(c4cc(C)ccc4C)CC3)nc(N)c2cc1OC	CSC inhib 106
COc1ccc(N2CCN(C(=O)c3ccc(Cn4c(=S)[nH]c5ccc(N6CCOCC6)cc5c4=O)cc3)CC2)cc1	none
Cc1ccc(OCC(=O)N/N=C\c2ccc(O)cc2)c([N+](=O)[O-])c1	ALR H2O2 inh 87 (no result: CSC inhib)
CCc1cc(-c2n[nH]c(=S)n2Cc2ccccc2)cs1	ALR H2O2 inh 92.2
CC(=O)OCC(=O)Nc1ccc(SC(F)F)cc1	ALR H2O2 inh 99
Cn1cnnc1SCC(=O)Nc1ccc(N2CCCCC2)cc1	ALR H2O2 inh 99 (no result: Calb FLC)
Cc1ccc(NC2CCCN(C(=O)C3CCCCC3)C2)cc1C (stereo not given)	ALR H2O2 inh 99
CC(C)(C)c1ccc(NC(=O)C(=O)C2C(=O)Nc3ccccc32)cc1 (stereo not given)	none
Nc1ccc2nc(-c3ccc(N)c(Cl)c3)[nH]c2c1	ALR H2O2 inh 99
Cc1ccc(S(=O)(=O)N2CCOCC2)cc1NC(=O)CN1CCN(c2ccc(O)cc2)CC1	ALR H2O2 inh 96.8
CC1=C(CC[C@@H](C)CO)OC2CC3C4CCC5CC(O)CCC5(C)C4CC(=O)C3(C)C12 (stereo not given in full)	Calb FLC 86.9
CCOC(=O)c1c(C)[nH]c(C(=O)/C(C#N)=C/c2ccc(OC(F)F)c(OC)c2)c1C	none
C#CC[N+](C)(C)CCCCCCCCC	none (no result: ALR H2O2 inh)
Cc1ccccc1C(=O)Nc1sc(C)c(C)c1C(=O)c1ccccc1	none
Nc1cccc(C(=O)Nc2ccc3nc(-c4cccnc4)[nH]c3c2)c1	ALR H2O2 inh 99
COc1ccc(-n2c(-c3ccco3)n[nH]c2=S)cc1	ALR H2O2 inh 95 (no result: CSC inhib)
